From PubChem BioAssay (NCATS) come the findings set out here.

Records with an inconclusive call do not appear. The source made the active and inactive calls. Unless noted, calls come from the whole dose curve; as a rule, active = well fitted curve in either direction with a large enough effect (not every such curve was filed as active); inconclusive = small, poorly fitted or top-dose-only effect, or another doubt; inactive = flat fitted curve, though single readings scatter.

The target in test [1] is Lysosomal acid glucosylceramidase (Homo sapiens) (UniProt P04062). The experiment in a line: Glucocerebrosidase-p2 (AID 348; in the data active = potency below about 10 µM; note: potency is the fitted concentration of half-maximal effect). The settings on record: purified GBA, blue fluorogenic substrate, 40 min. The procedure, abridged: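 Compounds titrated from 0.6 nM upwards against 0.2 nM enzyme in pH 5.9 citric acid/KH2PO4, taurocholate, tween-20; blue fluorogenic substrate 80 uM, 40 min room temperature, stopped and read Ex 365/Em 440 for AC50.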
Chain of Lysosomal acid glucosylceramidase (Homo sapiens) (P04062 whole entry, looked up): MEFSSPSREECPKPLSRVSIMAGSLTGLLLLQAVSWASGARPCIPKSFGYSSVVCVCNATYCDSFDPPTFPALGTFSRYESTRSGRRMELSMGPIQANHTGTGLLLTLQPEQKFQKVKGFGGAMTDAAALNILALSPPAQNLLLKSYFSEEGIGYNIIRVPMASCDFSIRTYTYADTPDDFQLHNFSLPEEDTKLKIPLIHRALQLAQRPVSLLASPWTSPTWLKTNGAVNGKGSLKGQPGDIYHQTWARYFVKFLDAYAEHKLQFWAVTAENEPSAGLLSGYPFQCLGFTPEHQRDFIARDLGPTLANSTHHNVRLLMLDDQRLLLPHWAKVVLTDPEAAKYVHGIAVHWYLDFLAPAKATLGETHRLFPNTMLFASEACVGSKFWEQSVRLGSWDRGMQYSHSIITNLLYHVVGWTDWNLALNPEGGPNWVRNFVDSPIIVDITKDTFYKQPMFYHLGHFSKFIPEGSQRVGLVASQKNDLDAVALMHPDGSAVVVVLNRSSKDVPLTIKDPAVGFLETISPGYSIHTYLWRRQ

Test [2] in a line: AP1 Signaling Pathway (AID 357).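 Note: ME-180 reporter cells stimulated with EGF at its EC50 level; % is set by controls: 0 for no effect and ±100 for the full control effect.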 Particulars: ME-180 AP-1-bla reporter, EGF-induced, beta-lactamase ratio, 5 h; at 7.69 µM (top of the series) unless noted. The procedure, abridged:
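Titration-series screen for positive or negative modulators of EC50 EGF-induced signaling in ME-180 cells carrying an AP-1-driven beta-lactamase reporter. After 5 hours at 37 degrees Celsius, CCF4 460nm/530nm emission ratio gave %Activity; AC50 values derived.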

Test [3] deals with Cytochrome P450 1A2 (Homo sapiens) (UniProt P05177). Briefly: p450-cyp1a2 (AID 410; calls by dose curve; note: potency is the fitted concentration of half-maximal effect). Particulars: recombinant CYP1A2, luciferin-ME demethylation, luminescence; series mostly up to 57 µM. In outline: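 Luminescent readout of luciferin formed from Luciferin-ME by human CYP1A2; data normalized against complete inhibition by 57 uM furafylline. Enzyme 20nM, substrate 100uM at Km, 100mM KPO4 buffer, 60 min reaction at room temperature.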
Chain of Cytochrome P450 1A2 (Homo sapiens) (P05177 whole entry, looked up): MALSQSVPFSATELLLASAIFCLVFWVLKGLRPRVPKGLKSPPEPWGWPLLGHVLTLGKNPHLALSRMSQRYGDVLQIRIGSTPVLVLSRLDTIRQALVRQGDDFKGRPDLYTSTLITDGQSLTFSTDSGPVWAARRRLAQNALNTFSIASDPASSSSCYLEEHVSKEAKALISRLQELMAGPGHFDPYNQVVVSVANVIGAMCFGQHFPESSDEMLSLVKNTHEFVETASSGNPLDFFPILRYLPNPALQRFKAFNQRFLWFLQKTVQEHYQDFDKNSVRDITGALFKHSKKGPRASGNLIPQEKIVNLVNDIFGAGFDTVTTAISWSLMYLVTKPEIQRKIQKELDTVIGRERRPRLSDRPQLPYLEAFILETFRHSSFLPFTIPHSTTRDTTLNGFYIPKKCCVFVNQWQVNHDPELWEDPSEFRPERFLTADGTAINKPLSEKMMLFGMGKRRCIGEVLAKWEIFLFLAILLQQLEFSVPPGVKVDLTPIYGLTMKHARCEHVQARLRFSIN

A short description of test [4]: Stat Signaling Pathway (AID 446).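 Note: ME-180 cervical cancer cells given 40 pM IL-6 alongside compound; SIE-controlled beta-lactamase reporter measured as 460/530 nm FRET emission ratio; % is set by controls: 0 for no effect and ±100 for the full control effect.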 The settings on record: ME-180 SIE beta-lactamase reporter, IL-6 stimulated, 5 h; at 7.69 µM (top of the series) unless noted. In outline: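 Reporter line: ME-180 cervical carcinoma, SIE-beta-lactamase. Treatment: compound with 40 pM IL-6, 5 hrs, 37 C, in low-serum OPTI-MEM with 10 mM HEPES pH 7.3. Detection: 460/530 nm fluorescence.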

The target in test [5] is Glucocorticoid receptor (Homo sapiens) (UniProt P04150). The experiment in a line: GR-EFC Redistribution (AID 451; calls by dose curve; note: potency is the fitted concentration of half-maximal effect). The settings on record: CHO-K1 GR-EFC translocation, beta-gal luminescence, 2 h. In outline:
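CHO-K1 cells expressing nuclear EA and GR-ED fragments of b-gal; compounds titrated up to 46 uM final, 2 h at 37 C. GR nuclear translocation read as complemented b-gal luminescence after 1 h RT detection.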

The target of test [6] is Mitogen-activated protein kinase 10 (Mus musculus) (UniProt Q61831). Briefly: JNK3 AlphaScreen Assay (AID 530).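 Note: kinase came from lysate of stimulated human HepG2 cells; signal reports phosphorylation of biotinylated GST-cJun 1-79 at Ser73 with 10 µM ATP; % is set by controls: 0 for no effect and ±100 for the full control effect.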 Particulars: JNK3 lysate, c-Jun phosphorylation; series mostly up to 57.1 µM. In outline:
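Pre-activated (IL-1β/TNFα) JNK3 in HepG2 lysates phosphorylates biotin-GST-cJun(1-79), 10 uM ATP; anti-phospho-cJun(Ser73) AlphaScreen read at room temperature, pH 7.6 Tris buffer. Compounds pre-incubated 15 min as titrations.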

Test [7] addresses 3',5'-cyclic-AMP phosphodiesterase 4B (Homo sapiens) (UniProt Q07343). The experiment in a line: qHTS Assay for Inhibitors of PDE-IV (AID 607; active = well fitted activation curve with a large enough effect in the main read-out, with a control signal flat, not every such curve was filed as active; note: % of control where 0% means no effect). Particulars: HEK293 ACTOne CNG channel cells, membrane potential fluorescence; series mostly up to 22.9 µM. The procedure, abridged: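 Cell-based read-out of cAMP via a modified cyclic nucleotide-gated channel and membrane potential dye (535/590 nm) in HEK293 cells expressing PDE4 endogenously. Compounds tested up to 22.9 uM final; 100 uM RO 20-1724 reference.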
(In general: qHTS replaces the single test concentration by a dilution series.)

Test [8] deals with Cytochrome P450 3A4 (Homo sapiens) (UniProt P08684). Briefly: qHTS Assay for Activators of Cytochrome P450 3A4 (AID 885; active = well fitted curve in the direction sought with a large enough effect; an effect the other way counts as inactive or inconclusive; note: nearly all actives have a fitted effect of over 65% in size). Particulars: recombinant CYP3A4, Luciferin-PPXE luminescence, 60 min; series mostly up to 57.1 µM. The procedure, abridged:
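Signal was normalized against complete inhibition by 57 uM ketoconazole. The reaction used 20nM CYP3A4 with 25uM Luciferin-PPXE, 10-min compound preincubation and a 60-min NADPH-supported step at RT.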

The nature of test [9]: qHTS Assay for Lipid Storage Modulators (AID 1519; calls by dose curve). The settings on record: Drosophila S3 cells, BODIPY lipid droplet/cell ratio, laser cytometry, cells loaded with oleic acid; for activity change, negative = inhibition: at 57.5 µM (top of the series). In outline: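 Cells seeded at 5,000 per well were treated with compounds over a concentration series and loaded with oleic acid (400 uM, as added). Lipid droplet fluorescence (488 nm excitation, 500-530 nm channel) was read by laser-scanning cytometry and normalized to 20 uM Triacsin C.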

A short description of test [10]: NFAT Signaling Pathway (AID 444).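 Note: carbachol stimulus at about its EC50 of 1 µM final; % is set by controls: 0 for no effect and ±100 for the full control effect.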 Particulars: Jurkat NFAT-bla M1, carbachol, beta-lactamase ratio, 5 h; at 7.69 µM (top of the series) unless noted. In outline: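 Jurkat cells with NFAT-driven β-lactamase reporter and co-expressed M1 receptor, stimulated with carbachol (final 1 uM, ~EC50), compound titration, 5 h at 37 °C. CCF4 loaded 1 h at RT; 460/530 nm ratio gave %activity and AC50.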

Test [11] addresses Glucocorticoid receptor (Homo sapiens) (UniProt P04150). The experiment in a line: GR-GFP Redistribution (AID 450;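 active = compounds whose dose series gives a full or clear partial fitted curve of increased nuclear translocation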; note: potency is the fitted concentration of half-maximal effect). The settings on record: U2OS GR-GFP nuclear translocation, laser cytometry, 2 h.
Test [12] can be described thus: Confirmation and Secondary Assay for Modulators of Hemoglobin Beta Chain Splicing at IVS2 654 locus (AID 910; active = well fitted curve in the direction sought with a large enough effect; an effect the other way counts as inactive or inconclusive;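 note: HeLa cells stably carrying EGFP split by mutant beta-globin IVS2-654 intron; % of control where 0% means no effect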). Particulars: HeLa EGFP-654 splicing reporter, GFP fluorescence, 48 h; series mostly up to 38.3 µM. In outline: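 HeLa cells stably expressing EGFP interrupted by β-globin IVS2-654 intron, seeded overnight in Opti-MEM/2% FCS, then treated 2 days at 37 °C. Restored splicing read as total peak GFP intensity per well by laser scanning cytometry (488 nm excitation, 500–520 nm emission); 500 nM antisense PNA as control.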

A short description of test [13]: Confirmation and Secondary Assay for Modulators of Hemoglobin Beta Chain Splicing at IVS2 705 locus (AID 930; active = well fitted curve in the direction sought with a large enough effect; an effect the other way counts as inactive or inconclusive;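 note: HeLa cells stably expressing the EGFP-705 splicing reporter; GFP fluorescence per well restored by corrected splicing of the IVS2-705 intron in EGFP; % of control where 0% means no effect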). Particulars: HeLa EGFP-705 splicing reporter, GFP fluorescence, 48 h; series mostly up to 38.3 µM. The procedure, abridged: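 HeLa EGFP-705 reporter; 500 cells/well, o/n 37C 5% CO2; cpd 2 d; 488 ex/500-520 em laser scan; total peak GFP intensity/well. Ref: 500 nM […] antisense PNA.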

In test [14] the target is Ubiquitin carboxyl-terminal hydrolase 1 (Homo sapiens) (UniProt O94782). The experiment in a line: Inhibitors of USP1/UAF1: Pilot qHTS (AID 504865; active = well fitted curve in the direction sought with a large enough effect; an effect the other way counts as inactive or inconclusive;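 note: rhodamine fluorescence freed from ubiquitin-rhodamine substrate followed over time; top concentration of the series differs between compounds; % is set by controls: 0 for no effect and ±100 for the full control effect; nearly all actives have a fitted effect of over 35% in size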). The settings on record: purified USP1/UAF1, Ub-rhodamine cleavage fluorescence; series mostly up to 54.9 µM. The procedure, abridged: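 Deubiquitinase activity followed as kinetic rhodamine fluorescence release from 150 nM Ub-Rho. 1 nM USP1/UAF1 with compound, after 15 min room-temperature preincubation, in HEPES pH 7.8 buffer containing TCEP, EDTA, BSA and Tween-20.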
Chain of Ubiquitin carboxyl-terminal hydrolase 1 (Homo sapiens) (O94782 whole entry, looked up): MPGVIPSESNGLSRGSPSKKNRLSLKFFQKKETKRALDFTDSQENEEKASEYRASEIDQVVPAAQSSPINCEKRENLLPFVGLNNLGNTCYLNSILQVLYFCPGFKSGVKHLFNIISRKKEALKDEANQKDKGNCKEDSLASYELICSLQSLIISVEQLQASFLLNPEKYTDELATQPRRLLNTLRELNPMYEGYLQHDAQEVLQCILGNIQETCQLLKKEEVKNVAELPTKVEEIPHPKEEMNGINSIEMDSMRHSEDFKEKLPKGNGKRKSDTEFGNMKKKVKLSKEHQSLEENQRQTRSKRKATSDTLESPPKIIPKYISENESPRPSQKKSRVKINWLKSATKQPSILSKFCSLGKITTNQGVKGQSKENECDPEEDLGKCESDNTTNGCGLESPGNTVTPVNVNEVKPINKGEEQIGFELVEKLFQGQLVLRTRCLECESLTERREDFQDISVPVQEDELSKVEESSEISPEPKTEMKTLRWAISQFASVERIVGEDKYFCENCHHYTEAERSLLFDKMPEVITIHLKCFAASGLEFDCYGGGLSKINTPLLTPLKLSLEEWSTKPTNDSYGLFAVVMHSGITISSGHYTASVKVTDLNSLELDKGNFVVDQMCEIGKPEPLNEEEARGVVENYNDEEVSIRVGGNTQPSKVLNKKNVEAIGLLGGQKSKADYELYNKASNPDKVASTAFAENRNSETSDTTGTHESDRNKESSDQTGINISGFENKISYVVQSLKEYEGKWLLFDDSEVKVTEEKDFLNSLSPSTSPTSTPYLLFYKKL

Setting [15] is: measured here: cell count channel max response.
The mark [16] stands for this setting: measured here: lipid channel max response.

Chain of Cytochrome P450 3A4 (Homo sapiens) (P08684 whole entry, looked up): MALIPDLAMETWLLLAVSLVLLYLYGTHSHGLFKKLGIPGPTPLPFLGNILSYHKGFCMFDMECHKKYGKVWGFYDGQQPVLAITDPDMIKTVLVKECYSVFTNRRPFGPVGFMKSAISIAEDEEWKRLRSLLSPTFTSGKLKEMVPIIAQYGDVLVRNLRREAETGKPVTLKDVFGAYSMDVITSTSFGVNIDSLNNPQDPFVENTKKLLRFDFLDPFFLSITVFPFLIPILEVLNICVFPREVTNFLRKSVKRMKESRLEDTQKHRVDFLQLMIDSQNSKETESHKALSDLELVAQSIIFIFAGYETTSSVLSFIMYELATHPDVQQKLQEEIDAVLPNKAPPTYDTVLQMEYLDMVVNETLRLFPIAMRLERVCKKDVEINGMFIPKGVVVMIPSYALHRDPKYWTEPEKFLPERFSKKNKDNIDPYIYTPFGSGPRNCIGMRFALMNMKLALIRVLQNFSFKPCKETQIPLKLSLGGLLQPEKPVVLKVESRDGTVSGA
Chain of 3',5'-cyclic-AMP phosphodiesterase 4B (Homo sapiens) (Q07343 whole entry, looked up): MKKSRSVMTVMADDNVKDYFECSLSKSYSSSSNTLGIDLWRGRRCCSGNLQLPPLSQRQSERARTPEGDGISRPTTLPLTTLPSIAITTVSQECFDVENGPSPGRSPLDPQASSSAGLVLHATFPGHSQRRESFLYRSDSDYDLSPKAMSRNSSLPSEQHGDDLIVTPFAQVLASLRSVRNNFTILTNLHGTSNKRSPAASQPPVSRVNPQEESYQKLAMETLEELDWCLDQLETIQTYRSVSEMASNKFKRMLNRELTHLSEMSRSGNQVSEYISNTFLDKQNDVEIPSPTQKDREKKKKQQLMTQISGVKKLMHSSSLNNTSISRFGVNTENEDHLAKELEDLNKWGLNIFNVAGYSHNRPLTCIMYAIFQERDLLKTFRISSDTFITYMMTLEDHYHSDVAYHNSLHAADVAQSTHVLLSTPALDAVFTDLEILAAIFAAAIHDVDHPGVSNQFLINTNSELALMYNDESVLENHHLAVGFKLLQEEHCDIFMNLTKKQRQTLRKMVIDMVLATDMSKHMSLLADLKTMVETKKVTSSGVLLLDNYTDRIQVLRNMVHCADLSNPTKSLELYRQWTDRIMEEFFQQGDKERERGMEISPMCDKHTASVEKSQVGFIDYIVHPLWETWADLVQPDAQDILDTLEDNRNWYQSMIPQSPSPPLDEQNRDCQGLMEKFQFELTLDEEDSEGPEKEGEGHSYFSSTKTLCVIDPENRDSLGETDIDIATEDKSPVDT
Chain of Glucocorticoid receptor (Homo sapiens) (P04150 whole entry, looked up, the tested form may be a part): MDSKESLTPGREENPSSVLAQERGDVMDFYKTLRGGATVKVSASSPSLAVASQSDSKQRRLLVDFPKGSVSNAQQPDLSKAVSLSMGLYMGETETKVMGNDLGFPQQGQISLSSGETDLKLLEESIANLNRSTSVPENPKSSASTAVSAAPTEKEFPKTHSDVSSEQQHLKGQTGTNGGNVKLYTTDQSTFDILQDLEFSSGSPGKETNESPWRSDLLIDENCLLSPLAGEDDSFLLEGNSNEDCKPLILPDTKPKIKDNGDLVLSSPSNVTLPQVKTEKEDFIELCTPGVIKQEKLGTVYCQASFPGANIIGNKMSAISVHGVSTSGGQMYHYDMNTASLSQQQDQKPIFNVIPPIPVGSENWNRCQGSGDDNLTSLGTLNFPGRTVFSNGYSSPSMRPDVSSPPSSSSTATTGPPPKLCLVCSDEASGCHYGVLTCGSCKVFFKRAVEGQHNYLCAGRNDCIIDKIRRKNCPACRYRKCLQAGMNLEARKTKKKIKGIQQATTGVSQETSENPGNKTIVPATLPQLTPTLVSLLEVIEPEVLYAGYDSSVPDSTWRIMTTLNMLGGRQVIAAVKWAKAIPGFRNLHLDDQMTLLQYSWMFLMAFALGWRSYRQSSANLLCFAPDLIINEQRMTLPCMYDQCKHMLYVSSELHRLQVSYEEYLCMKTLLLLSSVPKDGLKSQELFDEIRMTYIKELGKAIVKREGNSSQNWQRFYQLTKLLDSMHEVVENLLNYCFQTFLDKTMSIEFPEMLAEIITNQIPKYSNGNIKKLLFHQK

Turning to `COc1ccccc1CN1CC[C@@]2(CCCN(S(=O)(=O)c3ccccc3)C2)C1`, the Potency in test [1] is > 11.4 µM (inactive); in [3] it was 25.1 µM (active); in [5], > 46 µM (inactive). Further, the figures for the activity change, negative = inhibition in test [2] and in test [9] were 7.37% (inactive) and 6.22% (inactive), respectively. Also, the activity, negative = inhibition in test [4] is 8.35% (inactive). Further, the Potency entry in test [6], in test [7] and in test [8] was “inactive” each time. The max response in test [9] (setting [15]) turned out to be 0.611%; in test [9] (setting [16]), 10.2%.

As for `COc1cccc(-c2nc(N3CCNCC3)c3ccccc3n2)c1`, the Potency was > 11.4 µM (inactive) in [1], > 46 µM (inactive) in test [11] and > 46 µM (inactive) in test [5]. In addition, the results for the activity change, negative = inhibition in test [2], in [10] and in test [9] were 21.6% (inactive), -0.232% (inactive) and 5.82% (inactive), respectively. Moreover, in test [4], the activity, negative = inhibition was -3.15% (inactive). Moreover, the Potency result in test [6], in test [7], in test [12] and in [14] was “inactive” in each case. Also, the compound was classed as inactive in [13]. Moreover, the max response in [9] (setting [15]) was -17.6%; in test [9] (setting [16]), -11.1%.

For the compound `Cc1ccccc1-c1cncnc1N1CCNCC1`, the Potency in [1] is > 11.4 µM (inactive); in test [11] it was > 46 µM (inactive); in test [5] it was > 46 µM (inactive). Also, the activity change, negative = inhibition in [2] is -3.42% (inactive); in test [10] it was 10.1% (inactive); in test [9] it was 10.2% (inactive). In [4], the activity, negative = inhibition was 1.91% (inactive). Also, the Potency entry in test [6], in test [7], in [12] and in test [14] was “inactive” each time. Besides, the compound was classed as inactive in test [13]. For the same compound, the max response in test [9] (setting [15]) worked out at 11%; in [9] (setting [16]), 18.8%.

In the case of `N#Cc1ccc(CN2CC[C@@]3(CCCN(S(=O)(=O)c4ccccc4)C3)C2)cc1`, the Potency was > 11.4 µM (inactive) in test [1], 15.8 µM (active) in [3] and > 46 µM (inactive) in test [5]. The activity change, negative = inhibition is 0.616% (inactive) in test [2] and -4.95% (inactive) in test [9]. Moreover, in [4], the activity, negative = inhibition was -5.91% (inactive). Moreover, the Potency result in test [6] and in test [7] was “inactive” in each case. Further, the max response in [9] (setting [15]) worked out at 13.6%; in test [9] (setting [16]), 7.48%.

`Cc1noc(C)c1-c1nccc(N2CCNCC2)n1`: the Potency was > 11.4 µM (inactive) in test [1], > 46 µM (inactive) in test [11] and > 46 µM (inactive) in test [5]. Besides, the activity change, negative = inhibition is 14.5% (inactive) in [2], -5.44% (inactive) in test [10] and 6.06% (inactive) in test [9]. The activity, negative = inhibition in [4] was -0.568% (inactive). In addition, the Potency result in test [6], in [7], in [12] and in [14] was “inactive” throughout. Also, the result in test [13] was inactive. The max response stood at 6.93% in test [9] (setting [15]) and 14.7% in [9] (setting [16]).

Consider `COc1ccc(NC(=O)N2CC[C@@]3(CCCN(C(=O)c4cc(C(F)(F)F)cc(C(F)(F)F)c4)C3)C2)cc1`, for which the Potency is > 11.4 µM (inactive) in [1] and > 46 µM (inactive) in [5]. Further, the activity change, negative = inhibition was -20.8% (inactive) in test [2], 12.7% (inactive) in test [10] and 6.21% (inactive) in test [9]. For the same compound, the Potency entry in test [3], in [6], in test [7] and in [8] was “inactive” each time. Also, the activity, negative = inhibition in [4] is -6.2% (inactive). Moreover, the max response in test [9] (setting [15]) was found to be 0.894%; in test [9] (setting [16]), 10.8%.

On to `N#Cc1ccccc1-c1cncnc1NCc1cccnc1`, for which the Potency in test [1] is > 11.4 µM (inactive); in [3] it was 0.0631 µM (active); in test [5], > 46 µM (inactive). Further, the figures for the activity change, negative = inhibition in test [2], in test [10] and in test [9] were -25.2% (inactive), 5.72% (inactive) and 4.31% (inactive), respectively. Further, the Potency result in [6], in test [7], in test [8], in test [12] and in test [14] was “inactive” throughout. Besides, in test [13], the call was inactive. Also, the max response in test [9] (setting [15]) amounted to 7.61%; in test [9] (setting [16]), 12.5%.
